Experimental data as given in PubChem BioAssay (EPA / NIEHS).
Records with an inconclusive call do not appear. Active and inactive are the calls of the source. How the source made its calls, unless noted: active means hit-call score of the fitted dose curve at least 0.9, where 1 is the maximum; inconclusive means response in the unintended direction; inactive means score below 0.9.

How the values were obtained:
[1] = Tanguay_ZF_120hpf_BRAI_legacy: (Legacy) Oregon State University Tanguay Lab 120 Hour Post-fertilization zebrafish Assay for Brain Malformation (AID 2283641)
Method in brief: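 Wild-type 5D larvae, static waterborne exposure to 120 hpf, 28C, 0.64% v/v DMSO. Brightfield scoring of brain defects, binary; dead embryos excluded. Positive ctrl 5uM trimethyltin chloride.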

[2] = Tanguay_ZF_120hpf_SOMI_legacy: (Legacy) Oregon State University Tanguay Lab 120 Hour Post-fertilization zebrafish Assay for Somite Malformation (AID 2283647)
Method in brief: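 Read-out: presence or absence of somite malformation in 120 hpf larvae, gain-of-signal relative to DMSO baseline. Embryos lacked chorion (pronase, 4 hpf) and were exposed statically from 6 hpf at 28C; dead larvae not scored.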

[3] = Tanguay_ZF_120hpf_PFIN_legacy: (Legacy) Oregon State University Tanguay Lab 120 Hour Post-fertilization zebrafish Assay for Pectoral Fin Malformation (AID 2283648);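 further: each larva judged yes or no for fin defect by brightfield with dead larvae skipped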
Method in brief: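 Pectoral fin malformation was recorded as a binary endpoint at 120 hpf in wild-type Tropical 5D larvae, which had been dechorionated and exposed statically from 6 hpf at 28C in 0.64% DMSO. Dead embryos were excluded.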

[4] = Tanguay_ZF_120hpf_CFIN_legacy: (Legacy) Oregon State University Tanguay Lab 120 Hour Post-fertilization zebrafish Assay for Caudal Fin Malformation (AID 2283649)
Method in brief: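 Binary presence or absence of caudal fin malformation at 120 hpf, read by brightfield microscopy, with DMSO as baseline. Larvae came from 5D wild-type embryos exposed statically from 6 hpf at 28C after pronase dechorionation.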

[5] = Tanguay_ZF_120hpf_PIG_legacy: (Legacy) Oregon State University Tanguay Lab 120 Hour Post-fertilization zebrafish Assay for Pigmentation Malformation (AID 2283650)
Method in brief: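 Pigment malformation recorded as a binary call at 120 hpf in zebrafish (Tropical 5D) exposed singly from 6 hpf after pronase dechorionation. Static, sealed, 28C exposure, 0.64% DMSO; mortality excludes scoring; positive-direction fit against DMSO.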

[6] = Tanguay_ZF_120hpf_CIRC_legacy: (Legacy) Oregon State University Tanguay Lab 120 Hour Post-fertilization zebrafish Assay for Circulatory Malformation (AID 2283651)
Method in brief: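 Embryos are dechorionated at 4 hpf, plated one per well at 6 hpf, then held under static exposure at 28C until 120 hpf. Malformations are recorded as binary calls; mortality excludes other endpoints.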

[7] = Tanguay_ZF_120hpf_TRUN_legacy: (Legacy) Oregon State University Tanguay Lab 120 Hour Post-fertilization zebrafish Assay for Truncated Body (AID 2283655)
Method in brief: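 Truncated body is recorded as a binary endpoint at 120 hpf by brightfield imaging of wild-type 5D larvae. Exposure runs statically from 6 hpf at 28C with 0.64% DMSO; embryos dying earlier are not scored.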

[8] = Tanguay_ZF_120hpf_NC_legacy: (Legacy) Oregon State University Tanguay Lab 120 Hour Post-fertilization zebrafish Assay for Notochord and Tail Malformation (AID 2283656)
Method in brief: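 Binary scoring of notochord distortion by brightfield microscopy; embryos dying were not scored. Wild-type Tropical 5D embryos, chorion removed, exposed singly and statically from 6 to 120 hpf, 28C, sealed, 0.64% DMSO.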

[9] = system: Thyroperoxidase (TPO), gene 54314; experiment: CCTE_Simmons_AUR_rTPO: CCTE's Amplex UltraRed Assay for Thyroperoxidase (TPO) Inhibition, Simmons Lab (AID 2283662);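 on AC50: potency for loss of signal meaning inhibition of peroxidase activity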
Method in brief: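 Rat thyroid microsomes (5 ug protein) were incubated with test compound (8 concentrations, 5 nM–87.5 uM final, 0.5% DMSO), 25 uM Amplex UltraRed and 300 uM H2O2 in 200 mM phosphate buffer for 30 min at 37C in the dark; fluorescence read at 544/590 nm.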

[10] = CCTE_Simmons_CellTiterGLO_HEK293T: Viability Assessment in CCTE's Assays for Thyroperoxidase (TPO) Inhibition, Simmons Lab (AID 2283665);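 on AC50: cells exposed to compound for 24 h before readout; actives reduce ATP signal below DMSO vehicle meaning cytotoxicity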
Method in brief: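 Cells were seeded overnight, then exposed to an eight-point series up to 87.5 uM final for 24 hours. CellTiter-Glo reagent was added and luminescence read after 20 min, giving ATP-based viability versus DMSO.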

[11] = Tanguay_ZF_120hpf_TR_legacy: (Legacy) Oregon State University Tanguay Lab 120 Hour Post-fertilization zebrafish Assay for Touch Response (AID 2283667)
Method in brief: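 Binary touch-response endpoint in larvae at 120 hpf after static waterborne exposure from embryo stage (28°C, 0.64% DMSO vehicle, 5 uM trimethyltin chloride as positive control); embryos dead at 24 or 120 hpf excluded; fitted as gain versus DMSO.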

[12] = Tanguay_ZF_120hpf_JAW_legacy: (Legacy) Oregon State University Tanguay Lab 120 Hour Post-fertilization zebrafish Assay for Jaw Malformation (AID 2283638)
Method in brief: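 Steps: dechorionate 4 hpf embryos (pronase); plate 1/well at 6 hpf; add test chemical, 0.64% DMSO final; seal, cover, hold at 28C statically to 120 hpf; score jaw defect presence/absence microscopically. Dead embryos not scored.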

[13] = Tanguay_ZF_120hpf_OTIC_legacy: (Legacy) Oregon State University Tanguay Lab 120 Hour Post-fertilization zebrafish Assay for Otic Vesicle Malformation (AID 2283639)
Method in brief: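 Statically exposed wild-type 5D zebrafish embryos, kept sealed and dark at 28C through 120 hours post fertilization, were examined by brightfield microscopy for otic vesicle defects. Responses were recorded as present or absent and analysed relative to DMSO.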

[14] = Tanguay_ZF_120hpf_SWIM_legacy: (Legacy) Oregon State University Tanguay Lab 120 Hour Post-fertilization zebrafish Assay for Swim Bladder Malformation (AID 2283654);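 further: swim bladder malformation in each larva scored yes or no under brightfield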
Method in brief: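 Scoring is binary for swim bladder defects at 120 hpf, by brightfield inspection of zebrafish larvae. Embryos were exposed singly from 6 hpf after pronase dechorionation, at 28C with 0.64% DMSO; mortality excluded scoring.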

[15] = Tanguay_ZF_120hpf_PE_legacy: (Legacy) Oregon State University Tanguay Lab 120 Hour Post-fertilization zebrafish Assay for Pericardial Edema (AID 2283640)
Method in brief: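 Embryos from wild-type 5D adults were staged, then dosed in 0.64% DMSO. They were kept sealed in the dark at 28C until 120 hpf. Pericardial edema was then recorded as present or absent.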

[16] = read-out: solute carrier (SLC22A6), SLC22A6 (gene 9356); experiment: LTEA_HepaRG_SLC22A6: Life Technologies and Expression Analysis (LTEA) Assay for solute carrier (SLC22A6) using HepaRG (AID 2283653; active means hit-call score of the fitted dose curve at least 0.9, where 1 is the maximum; inactive means score below 0.9); conditions: mRNA level, 48 h; actives raise or lower the signal
Method in brief: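 Read-out is SLC22A6 transcript level by qRT-PCR, normalised to three housekeeping genes and fitted for gain or loss relative to 0.5% DMSO vehicle. Human HepaRG cells received chemicals at up to 100 uM for 48 h.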

[17] = read-out: solute carrier (SLC10A1), SLC10A1 (gene 6554); experiment: LTEA_HepaRG_SLC10A1: Life Technologies and Expression Analysis (LTEA) Assay for solute carrier (SLC10A1) using HepaRG (AID 2283657; active means hit-call score of the fitted dose curve at least 0.9, where 1 is the maximum; inactive means score below 0.9); conditions: mRNA level, 48 h; actives raise or lower the signal
Method in brief: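 SLC10A1 transcript measured by TaqMan qRT-PCR, housekeeping-normalised, after 48 h chemical treatment of human HepaRG cells. Eight concentrations (half-log, max 100 uM, 0.5% DMSO vehicle) in duplicate; fitted bidirectionally against DMSO baseline.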

[18] = read-out: matrix metalloproteinase-1 (MMP1), MMP1 (gene 4312); experiment: LTEA_HepaRG_MMP1: Life Technologies and Expression Analysis (LTEA) Assay for matrix metalloproteinase-1 (MMP1) using HepaRG (AID 2283658; active means hit-call score of the fitted dose curve at least 0.9, where 1 is the maximum; inactive means score below 0.9); conditions: mRNA level, 48 h; actives raise or lower the signal
Method in brief: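 HepaRG, ~100,000 cells/well, 48 h pre-culture; serum-free induction medium; test chemical 8 conc (max 100 uM, half-log), duplicate, 48 h; 0.5% DMSO; qRT-PCR MMP1, housekeeping-normalized; gain/loss fit vs DMSO.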

[19] = read-out: Cytochrome P450 (CYP24A1_1), CYP24A1 (gene 1591); experiment: LTEA_HepaRG_CYP24A1_1: Life Technologies and Expression Analysis (LTEA) Assay for Cytochrome P450 (CYP24A1_1) using HepaRG (AID 2283671; active means hit-call score of the fitted dose curve at least 0.9, where 1 is the maximum; inactive means score below 0.9); conditions: mRNA level, 48 h; actives raise or lower the signal
Method in brief: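 Differentiated human HepaRG cells were exposed in duplicate for 48 h in serum-free induction medium to eight concentrations (top 100 uM, half-log steps, 0.5% DMSO). CYP24A1 mRNA was quantified by TaqMan qRT-PCR, normalized to ACTB, GAPDH and POLR2A, and fitted bidirectionally versus DMSO.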

Measured: AC50

O=C1O[C@H]([C@@H](O)CO)C(O)=C1O
inactive: [1] | [2] | [3] | [4] | [5] | [6] | [7] | [8] | [10] | [11]
active: [9] 43.8 µM

c1ccc2ccccc2c1
inactive: [12] | [13] | [1] | [2] | [3] | [4] | [5] | [6] | [14] | [8] | [11]

CCCCCCCCOc1ccc(C(=O)c2ccccc2)c(O)c1
inactive: [12] | [13] | [2] | [3] | [4] | [5] | [14] | [8]

O=C(OCCCCCCOC(=O)c1ccccc1)c1ccccc1
inactive: [12] | [15] | [2] | [4] | [6] | [8] | [11]

C[C@]12CC[C@@H]3c4ccc(O)cc4CC[C@H]3[C@@H]1CCC2=O
inactive: [12] | [13] | [2] | [3] | [4] | [5] | [14] | [8]

CCCCCc1ccc(N)cc1
active: [9] 0.0637 µM | [10] 26.7 µM
inactive: [13] | [1] | [3] | [4] | [5] | [6] | [14] | [8]

CCCCCCCCCCCO
inactive: [12] | [13] | [1] | [3] | [4] | [5] | [6] | [14]

CC/C(=C(/CC)c1ccc(O)cc1)c1ccc(O)cc1
active: [9] 5.22 µM | [10] 8.59 µM
inactive: [12] | [13] | [1] | [3] | [4] | [6] | [14]

CCCCCCCCN(C)CCCCCCCC
inactive: [12] | [15] | [1] | [2] | [3] | [4] | [6] | [7] | [8]

O=C1CCC(C2CCCCC2)CC1
active: [10] 43.8 µM
inactive: [12] | [13] | [1] | [3] | [4] | [5] | [6] | [14] | [7] | [8] | [9]

Cc1occc1C(=O)Nc1ccc(C(=O)N2CCC(F)(F)/C(=C\C(=O)N3CCC(N4CCCCC4)CC3)c3ccccc32)cc1
inactive: [12] | [15] | [1] | [2] | [3] | [4] | [5] | [16] | [7] | [8] | [18] | [11] | [19]
active: [17] 41.9 µM
